Source: PubChem (National Center for Advancing Translational Sciences (NCATS))
Sm TGR block – qHTS Assay for the Inhibitors of Schistosoma Mansoni Peroxiredoxins. 3% of 360,000 active. Potency, µM (titrated, usually from 114 µM), hits mostly inhibitors. purified TGR, DTNB reduction, TNB absorbance 405 nm. AID 485364, 2010; note: nearly all actives have a fitted effect of over 60% in size
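TGR 20 nM + NADPH 100 uM (dispensed conc.), cpd preinc 15 min RT; start with NADPH (500 uM addition) then DTNB (15 mM addition). Kinetic TNB absorbance, 405 nm filter. Four-parameter Hill fit across titration.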
TbPYK inhibitor – qHTS of Trypanosoma Brucei Inhibitors | 0.12% of 410,000 active | AID 624173, 2012 | Potency, µM (titrated, usually from 76.8 µM), most hits filed as inhibitors | TbPYK enzyme, Kinase-Glo Plus ATP luminescence, 45 min | pyruvate kinase (Trypanosoma brucei), Q57TT1; note: nearly all actives have a fitted effect of over 50% in size
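Activity of T. brucei pyruvate kinase was followed by Kinase-Glo Plus luminescence after the enzyme reacted 45 min at room temperature with 130 uM ADP (final) and substrate. Test compounds were added before ADP at multiple concentrations.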
FMDV antiviral – High Throughput Screening for Foot and Mouth Disease Virus Antivirals; FMDV antiviral cell-based qHTS; Potency, µM (highest dose often 57.9 µM), hits mostly inhibitors; 1.2% of 410,000 active; calls by dose curve; tested in HEK293T cells; note: read-out not given here; nearly all actives have a fitted effect of over 45% in size
RE007 growth inh – qHTS Assay for Inhibitors of the HIV-1 protein Vpr | S. pombe RE007 Vpr strain, BacTiter-Glo ATP luminescence, 24 h | Potency, µM (highest dose often 92.2 µM), usual class: inhibitors | 0.21% of 360,000 active; active = well fitted falling curve with a large enough effect; inconclusive = small, poorly fitted or top-dose-only effect; inactive = no such curve, though single readings can be large or run the other way; note: nearly all actives have a fitted effect of over 50% in size
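Fission yeast strain RE007, carrying one chromosomally integrated HIV-1 vpr copy, was seeded at OD 0.01 in PMG+AL medium with 23 nL pinned compound. After 24 h at 30 °C and 99% humidity, viability was read by BacTiter-Glo luminescence.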
Of the large screens only hits and unclear results are named; the others gave an inactive call. An excerpt weighted towards active compounds, which were near 3.7% of everything screened. Unless noted, calls come from the whole dose curve; as a rule, active = well fitted curve in the direction sought with a large enough effect; inconclusive = small, poorly fitted or top-dose-only effect, or another doubt; inactive = no such curve, though single readings can be large; an effect the other way counts as inactive or inconclusive.

CN1CCN(C(CNC(=O)C(=O)Nc2ccccc2C#N)c2ccc3c(c2)OCO3)CC1 (stereo not drawn)	none (no result: RE007 growth inh)
CC1CC=C2C(C#N)=C(N)C(C#N)(C#N)C(c3cccs3)C2C1 (stereo not drawn)	Sm TGR block 50.1µM, FMDV antiviral inconclusive
COc1ccc2cc(Br)ccc2c1CC(=O)N(C)C	none (no result: Sm TGR block)
CSc1nnc(NC(=O)c2nc(S(=O)(=O)Cc3ccccc3F)ncc2Cl)s1	Sm TGR block 28.2µM, FMDV antiviral 7.08µM
NNC(=O)c1cccc(COc2ccc(Br)cc2)c1	none
CCCCn1c(Cc2ccccc2)n[nH]c1=S	TbPYK inhibitor 11µM
COCC(=O)Nc1cc(C(=O)NC2CCCc3ccccc32)c2c(c1)nc(-c1ccncc1)n2C (stereo not drawn)	none (no result: Sm TGR block, TbPYK inhibitor, RE007 growth inh)
CC(=O)Nc1ccc(S(=O)(=O)/N=C2/NC(=O)/C(=C\c3ccco3)S2)cc1	Sm TGR block 14.1µM
CC(C)c1ccc(/C=C/C(=O)NC(=S)Nc2ccc(CN3CCOCC3)cc2)cc1	FMDV antiviral 20µM, RE007 growth inh inconclusive
O=C(c1ccco1)N1CCC2(CCN(Cc3cc(C(F)(F)F)cc(C(F)(F)F)c3)CC2)CC1	none (no result: Sm TGR block, RE007 growth inh)
COc1ccc(NC(=O)N2CCOc3ccc(Cl)cc32)cc1	none (no result: RE007 growth inh)
Cc1c(C(=O)NCCC2CCCN2C)cnn1-c1nccc(-c2ccccc2F)n1 (stereo not drawn)	none (no result: Sm TGR block, TbPYK inhibitor, RE007 growth inh)
CC1CCN(C(=O)c2ccc(NC(=O)c3nsc4ccccc34)cc2)CC1	none (no result: RE007 growth inh)
NNC(=S)NC1CCS(=O)(=O)C1 (stereo not drawn)	none
CCn1c(C)cs/c1=N\S(=O)(=O)c1ccccc1	none
COc1cc(-c2cnc3ccccc3c2)cc2c1OCCN(C(=O)CCn1nc(C)cc1C)C2	none (no result: Sm TGR block, TbPYK inhibitor, RE007 growth inh)
COc1cccc(CN(C)CC(=O)Nc2cccc3ccccc23)c1	none
CCc1nc(N2CCOCC2)c(C#N)c2c1CCCC2	FMDV antiviral inconclusive
O=c1oc2ccccc2c2c1C1O[C@](c3ccsc3)(Cc3ccccc31)O2	Sm TGR block 11.2µM (no result: TbPYK inhibitor, FMDV antiviral, RE007 growth inh)
O=C(Nc1cccc(C(F)(F)F)c1)c1csc(-c2ccncc2)n1	FMDV antiviral 100µM
COc1ccc(C)c2sc(NC(=O)CCS(=O)(=O)c3ccccc3)nc12	Sm TGR block 5.01µM
COc1cc(=O)n2c(c1C(=O)N(C)Cc1nonc1C)CCN(Cc1cc(F)ccc1F)CC2	none (no result: Sm TGR block, TbPYK inhibitor, RE007 growth inh)
C#CCOCCOCCOCCNc1nc(N2CCN(C(=O)[C@H]([C@@H](C)CC)n3cc([C@@H](N)Cc4ccc(O)cc4)nn3)CC2)nc(N2CCN(C(=O)[C@H](CCCCN)n3cc([C@@H](N)CO)nn3)CC2)n1	Sm TGR block 20µM (no result: TbPYK inhibitor, FMDV antiviral, RE007 growth inh)
O=C(O)c1ccccc1-c1ccc(/C=c2\sc3nc4cc(Br)cnc4n3c2=O)o1	Sm TGR block inconclusive, TbPYK inhibitor inconclusive
COc1ccc(/C=C2\C(=O)ON=C2c2ccccc2)cc1	Sm TGR block inconclusive, FMDV antiviral 35.5µM, RE007 growth inh inconclusive
O=C(NNc1ccc(O)cc1)c1ccc(Br)cc1	Sm TGR block 22.4µM
Cc1nc2ccc(C(C(F)(F)F)(C(F)(F)F)C(F)(F)F)cc2[nH]1	RE007 growth inh 28µM
COc1cc(CN2CCCC(n3cc(C(=O)N4CCCC4)nn3)C2)cc(OC)c1 (stereo not drawn)	none (no result: Sm TGR block, TbPYK inhibitor, RE007 growth inh)
COc1ccc(CCNc2cc(N3CCN(C(=O)c4ccc(C)cc4)CC3)ccc2[N+](=O)[O-])cc1OC	none (no result: TbPYK inhibitor, FMDV antiviral, RE007 growth inh)
O=C1CN(C(=O)CC2C(=O)NCCN2Cc2ccccc2C(F)(F)F)CCN1 (stereo not drawn)	none
O=C1NC(=O)C(=Cc2cccs2)C(=O)N1	TbPYK inhibitor inconclusive (no result: Sm TGR block)
O=C1c2cccnc2C(Nc2cccc(F)c2)N1Cc1ccco1 (stereo not drawn)	Sm TGR block 35.5µM
COc1ccc(N=C2NC(=O)/C(=C\c3ccco3)S2)cc1	Sm TGR block 28.2µM
CC(=O)c1cccc(N(C(=O)CNC(=O)c2ccco2)C(C(=O)NC2CCCC2)c2ccco2)c1 (stereo not drawn)	Sm TGR block inconclusive
Cc1cc(Cl)ccc1-n1c(CCC(=O)O)ccc1-c1cccs1	Sm TGR block 28µM (no result: RE007 growth inh)
Cc1ccc2c(C(=O)CN3CCCCC3CCO)c(C)[nH]c2c1 (stereo not drawn)	Sm TGR block inconclusive
CN(CCC1CCCCO1)C(=O)CCc1nnc(Cc2c[nH]c3ccccc23)o1 (stereo not drawn)	Sm TGR block 89µM
C#CCOCCOCCOCCNc1nc(N2CCN(C(=O)[C@H](CCC(=O)O)n3cc(C(N)Cc4ccc(O)cc4)nn3)CC2)nc(N2CCN(C(=O)[C@H](CCC(=O)O)n3cc(C(N)[C@H](C)CC)nn3)CC2)n1 (stereo partly drawn)	Sm TGR block inconclusive
